# Assay outcomes: PubChem BioAssay, National Center for Advancing Translational Sciences (NCATS)
# The list is not random: actives were taken first. Their share in the collection is about 7.3%.
# FLuc counter = counter-screen for miR-21 project: firefly luciferase inhibitors or activators; P08659; purified FLuc, Km substrates, luminescence inhibition; Potency, µM (top dose mostly 57.5 µM), for the others: at the highest dose activity change, negative = inhibition, hits mostly inhibitors; 360,000 compounds, 6.9% hits;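 further: plate controls were vehicle for no effect and reference inhibitor for full effect; nearly all actives have a fitted effect of over 55% in size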
# Target sequence (P08659 whole entry, looked up): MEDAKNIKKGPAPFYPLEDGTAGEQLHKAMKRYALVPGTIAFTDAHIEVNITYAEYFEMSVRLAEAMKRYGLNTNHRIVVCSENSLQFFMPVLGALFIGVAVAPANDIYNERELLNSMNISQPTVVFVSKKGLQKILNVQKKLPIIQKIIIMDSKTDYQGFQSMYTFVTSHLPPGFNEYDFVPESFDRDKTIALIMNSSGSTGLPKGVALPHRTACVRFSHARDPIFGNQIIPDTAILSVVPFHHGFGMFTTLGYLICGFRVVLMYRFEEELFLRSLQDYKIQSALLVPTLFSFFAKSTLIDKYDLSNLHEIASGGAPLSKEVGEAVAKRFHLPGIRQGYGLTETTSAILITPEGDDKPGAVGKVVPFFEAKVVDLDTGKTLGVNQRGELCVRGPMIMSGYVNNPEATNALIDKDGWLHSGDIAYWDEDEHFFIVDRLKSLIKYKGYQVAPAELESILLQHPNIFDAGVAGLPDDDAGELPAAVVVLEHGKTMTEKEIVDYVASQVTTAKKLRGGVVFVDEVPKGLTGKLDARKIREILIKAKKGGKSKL
#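 Biochemical qHTS of compounds, final roughly 60 µM downward over six points, against 10 nM purified firefly luciferase using Km concentrations of substrates (10 uM D-luciferin, 10 uM ATP) in Tris acetate pH 7.5 buffer; luminescence output.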
# NPC1 prom act = NPC1 promoter activation. Potency, µM (series often up to 9.22 µM), for the others: at the top dose activation, usual class: activators. 320,000 compounds, 2.4% hits. Huh7 NPC1 promoter luciferase reporter, 24 h; further: % of control where 0% means no effect; nearly all actives have a fitted effect of over 60% in size
#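 Stable NPC1-promoter luciferase Huh7 line; cpd (DMSO) 24 h, 37 °C, 5% CO2; Amplite luciferase reagent 10 min RT; luminescence readout. qHTS format.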
# p53 reactivator = restores transcriptional activity of mutant p53. H1299 p53-A138V BP100-luciferase reporter, luminescence, 24 h. Potency, µM (top dose mostly 92.2 µM), inactives show at the top dose activity change, positive = activation, actives largely listed as activators. 320,000 compounds, 0.063% hits; further: % of control where 0% means no effect; nearly all actives have a fitted effect of over 45% in size
#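 p53-null H1299 cells stably carrying temperature-sensitive p53-A138V and a BP100-luciferase reporter were pinned with compounds (4-point, 1:5 series) and held 24 hrs at 37 deg C. Luminescence was read 10 min after detection reagent.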
# SMN2 splice up = increases expression of the SMN2 splice variant | HEK293 SMN2-luciferase splicing reporter, luminescence, 30-36 h | Potency, µM (series often up to 46.1 µM), inactives show at the top dose activity change, positive = activation, usual class: activators | 210,000 compounds, 2.8% hits | AID 1458; further: % of control where 0% means no effect; nearly all actives have a fitted effect of over 55% in size
#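 qHTS luciferase splicing reporter: luminescence rises when SMN2 exon 7 is included in transfected HEK293 cells. Compound exposure lasted 30-36 h at 37C, with 4.5 mM final sodium butyrate as control, followed by a ONE-Glo read.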
# ELG1 genotox = inducers of genotoxicity in HEK293T ELG1-luciferase cells; Potency, µM (doses to about 46 µM), for the others: top-dose activity change, positive = activation, usual class: activators; HEK293T ELG1-luciferase reporter, luminescence, 16 h; 330,000 compounds, 1.3% hits; AID 504466; further: % of control where 0% means no effect; nearly all actives have a fitted effect of over 60% in size
#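 ELG1-luciferase HEK293T cells, 2,000/well; compound pinned in; 16 hr, 37 °C, 5% CO2; ONE-Glo, 30 min RT; luminescence on CCD imager.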
# Rab9 promoter act = activates the Rab9 promoter; AID 485297; 320,000 compounds, 2.8% hits; Potency, µM (doses to about 9.22 µM), without a hit: at the top dose activation, negative = inhibition, hits mostly activators; Huh7 Rab9 promoter-luciferase reporter, luminescence, 24 h; further: % of control where 0% means no effect; nearly all actives have a fitted effect of over 60% in size
#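 Luminescence read-out: Huh7 cells stably expressing Rab9-luciferase, treated 24 h with compound at 37 °C, then lysed with luciferase reagent for 10 min at ambient before reading.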
# Starred values were filed as active, the others as inactive; ? = inconclusive; . = not tested or not shown; [ ] = remark or other dose. The call rests on the fitted dose curve; in most records, active means well fitted curve in the direction sought with a large enough effect; inconclusive means small, poorly fitted or top-dose-only effect, or another doubt; inactive means no such curve, though single readings can be large; an effect the other way counts as inactive or inconclusive. Potency means the concentration at half of the fitted maximal effect.
SMILES,FLuc counter,NPC1 prom act,p53 reactivator,SMN2 splice up,ELG1 genotox,Rab9 promoter act
O=C(c1cc2cc(Br)ccc2o1)N1CCOCC1,21.3µM*,12.8%,10.2%,.,21.0%,?
CCOC(=O)c1cnc2ccc(C)cc2c1Sc1ccc(F)cc1,23.9µM*,10.4%,?,-7.3%,-2.0%,19.1%
O=c1cnnc(N/N=C/c2ccccn2)[nH]1,-0.1%,-14.4%,21.2%,.,13.0%,-18.8%
O=C(NC1=NCCS1)c1cc(-c2ccc(F)cc2)nc2ccccc12,5.36µM*,10.9%,5.8%,11.3%,0.6%,1.0%
CC(C)[C@H](O)CC[C@@H](C)C1CC[C@H]2C3CC=C4C[C@@H](O)CC[C@]4(C)C3CC[C@]12C (stereo partly specified),.,.,.,-6.0%,.,.
C=CCOC(=O)COc1ccc2c(C)c(CC)c(=O)oc2c1,12µM*,4.6%,9.8%,29.5%,-1.3%,-2.5%
CCN(CC(=O)Nc1ccc2c(c1)OCCO2)C(=O)/C=C/c1ccc(OC)c(OC)c1,-0.1%,-5.4%,5.0%,.,2.8%,1.0%
COc1ccc(N2CCN(C(=O)c3cc4ccccc4o3)CC2)cc1,-0.8%,10.3%,0.2%,.,5.8%,-4.6%
Cc1cnc(NC(=O)CCNC(=O)c2ccccc2Cl)s1,-1.3%,-0.4%,0.1%,-17.7%,-0.2%,-4.2%
CCc1cccc2c(C(=O)COC(=O)c3nccnc3N)c[nH]c12,15.1µM*,24.6%,8.8%,.,?,?
CCC(C(=O)Nc1ccc(C)c(C)c1)n1c(=O)c(C(F)(F)F)nc2ccccc21 (stereo unspecified),3.1%,.,.,.,.,.
Cc1ccsc1/C=N/Nc1nc(=O)[nH]nc1C,?,?,29.4%,17.8µM*,?,2.82µM*
Cc1ccccc1SCC(=O)OCC(=O)Nc1sccc1C(N)=O,-7.8%,-4.9%,?,-4.9%,-2.1%,0.5%
COCCCNc1ncnc2c1cnn2-c1ccc(F)cc1,10.7µM*,.,.,.,.,.
O=C(CSc1nc2ccccc2s1)NC1CCCC1,-26.3%,-3.8%,4.6%,.,-0.8%,1.9%
O=c1oc2ccccc2cc1-c1nnc(NCc2ccco2)s1,2.69µM*,1.12µM*,?,11.2µM*,?,0.708µM*
Cc1ccc(CNC(=O)c2ccc(Cn3c(SCc4ccc(F)cc4)nc4cccnc43)cc2)o1,3.79µM*,.,.,0.3%,.,.
Cc1cc(-c2ccccc2)nc2cc(C(=O)Nc3cc(C(F)(F)F)ccc3Cl)nn12,-1.2%,.,.,-5.3%,.,.
Cc1cccc2nc(-c3ccco3)c(Nc3ccc4c(c3)OCO4)n12,?,-1.2%,-2.6%,-35.0%,8.6%,0.5%
O=C(CSc1nc2ccccc2o1)N/N=C/c1ccc(C(=O)O)cc1,-17.0%,2.2%,1.6%,.,-0.4%,-8.6%
Cc1cc(Cl)cc2c(N=Nc3ccccc3C(=O)O)c(O)[nH]c12,12µM*,?,13.0%,.,2.5%,?
CC(=O)c1sc(NC(=O)c2ccccc2F)nc1C,4.78µM*,1.41µM*,15.2%,3.16µM*,2.91µM*,0.447µM*
O=C(N/N=C/C(Br)=C/c1ccccc1)C(O)c1ccccc1 (stereo unspecified),15.1µM*,21.8%,?,.,3.6%,28.0%
COc1ccccc1OCc1nc(-c2cccc([N+](=O)[O-])c2)no1,-18.9%,2.8%,5.3%,-3.2%,-0.6%,2.5%
COc1ccccc1NC(=O)CSc1nnc(-c2ccncc2)o1,-10.3%,-1.8%,-7.5%,?,8.2%,-3.4%
CC(C)Sc1nsc2nc(=O)c(/C=C3\C=Nc4ccccc43)c(N)n12,23.9µM*,-1.1%,?,0.6%,0.2%,-1.6%
Cc1ccc(C)c(NC(=O)Cn2c(=O)n(Cc3ccco3)c(=O)c3oc4ccccc4c32)c1,-5.6%,.,.,.,.,.
Cc1ccc(NC(=O)N/C=C/c2ccccc2)cc1,2.13µM*,0.891µM*,?,14.1µM*,?,1.41µM*
CCOc1cccc2cc(-c3csc(NC(=O)CCC(=O)NCCCN4CCC(C)CC4)n3)c(=O)oc12,16.9µM*,27.0%,-5.4%,8.91µM*,10.3µM*,3.98µM*
